A selection: hits, their analogues and other compounds. The true share with any hit is near 5%.
VACV mCherry inh: qHTS for Stage-Specific Inhibitors of Vaccinia Orthopoxvirus: mCherry Reporter Primary qHTS | 310,000 tested, 0.63% active | Potency, µM (titrated, usually from 36.5 µM), for the others: at the top dose activity change, negative = inhibition, actives largely listed as inhibitors | Vaccinia virus mCherry reporter infection, fluorescence; calls by dose curve; tested in A549 cells; note: potency is the fitted concentration of half-maximal effect; nearly all actives have a fitted effect of over 35% in size
HCMV antiviral: qHTS Assay for inhibitors of the human cytomegalovirus (HCMV); HFF cells, HCMV-luciferase reporter, 72 h; hits give low values; activity change, negative = inhibition, % at 57.5 µM; 410,000 tested, 4.5% active; AID 1259415, 2018; in the data active = activity change below about -60%; inconclusive = no clear call, values can overlap the other calls; inactive = above about -39%
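Luciferase read-out from HCMV-luciferase-infected HFFs (MOI 1 PFU/cell) 72 h post infection at 37C; compounds added after 16 h cell attachment; activity normalized between buffer-only basal and Salinomycin (10uM) inhibitor controls.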
LmPK inh: qHTS Assay for Inhibitors of Leishmania Mexicana Pyruvate Kinase (LmPK). Potency, µM (titrated, usually from 57.5 µM), without a hit: top-dose activity change, negative = inhibition, usual class: inhibitors. purified LmPK, Kinase-Glo ATP luminescence, 1 h. Q27686. 290,000 tested, 0.37% active; note: potency is the fitted concentration of half-maximal effect
Target sequence (Q27686 whole entry, looked up): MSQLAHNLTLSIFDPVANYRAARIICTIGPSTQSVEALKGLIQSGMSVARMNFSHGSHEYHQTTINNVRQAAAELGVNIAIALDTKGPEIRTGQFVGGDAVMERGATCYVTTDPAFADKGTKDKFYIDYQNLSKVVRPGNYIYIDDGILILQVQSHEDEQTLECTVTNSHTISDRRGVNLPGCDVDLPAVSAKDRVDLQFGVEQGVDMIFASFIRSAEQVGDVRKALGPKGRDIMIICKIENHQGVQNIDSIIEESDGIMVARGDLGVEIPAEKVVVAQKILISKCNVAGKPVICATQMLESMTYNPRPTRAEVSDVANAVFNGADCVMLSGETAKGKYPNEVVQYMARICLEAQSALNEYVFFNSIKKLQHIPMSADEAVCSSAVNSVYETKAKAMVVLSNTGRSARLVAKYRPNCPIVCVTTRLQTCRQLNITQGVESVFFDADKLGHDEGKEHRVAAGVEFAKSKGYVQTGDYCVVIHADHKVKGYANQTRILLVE
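Purified LmPK (0.1 nM) converted ADP (0.1 mM) to ATP with PEP (0.5 mM) in imidazole buffer pH 7.2 with KCl and MgCl2, 1 h at room temperature. ATP was read by Kinase-Glo luminescence; data normalized to uninhibited and no-enzyme controls.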
Vaccinia Venus: qHTS for Stage-Specific Inhibitors of Vaccinia Orthopoxvirus: Venus Reporter Primary qHTS | Vaccinia virus Venus reporter expression, fluorescence | Potency, µM (highest dose often 36.5 µM), without a hit: top-dose activity change, negative = inhibition, most hits filed as inhibitors | 330,000 tested, 0.46% active | AID 720580, 2013; calls by dose curve; tested in A549 cells; note: potency is the fitted concentration of half-maximal effect; nearly all actives have a fitted effect of over 30% in size
TbPYK inhibitor: qHTS of Trypanosoma Brucei Inhibitors. pyruvate kinase (Trypanosoma brucei), Q57TT1. TbPYK enzyme, Kinase-Glo Plus ATP luminescence, 45 min. Potency, µM (top dose mostly 76.8 µM), for inactives: top-dose activity, negative = inhibition, most hits filed as inhibitors. 410,000 tested, 0.12% active. AID 624173, 2012; note: potency is the fitted concentration of half-maximal effect; nearly all actives have a fitted effect of over 50% in size
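T. brucei PYK with substrate was exposed to pin-transferred compounds across a concentration series, then started with 130 uM ADP (final). After 45 min at room temperature, Kinase-Glo Plus luminescence was read, normalized and curve-fitted.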
Numbers without * were called inactive; [ ] = another dose, or the depositor's remark. Unless noted, calls come from the whole dose curve; as a rule, active = well fitted curve in the direction sought with a large enough effect; inconclusive = small, poorly fitted or top-dose-only effect, or another doubt; inactive = no such curve, though single readings can be large; an effect the other way counts as inactive or inconclusive. % is set by controls: 0 for no effect and ±100 for the full control effect.

For Cc1cc(C)c(C(=O)COC(=O)CNC(=O)c2ccccc2C)c(C)c1 the results were VACV mCherry inh -10%, HCMV antiviral -27, Vaccinia Venus -6% and TbPYK inhibitor 0%.
CC1CCN(c2ccc(C(=O)Nc3ccc4c(c3)OCO4)cc2[N+](=O)[O-])CC1 was read as VACV mCherry inh -23%, HCMV antiviral -61*, LmPK inh 4%, Vaccinia Venus -12% and TbPYK inhibitor 3%.
`CCC(=O)N1c2ccccc2CC1C(=O)NCCc1ccccc1C` (stereo not given) gave VACV mCherry inh -10%, HCMV antiviral -11, Vaccinia Venus -4% and TbPYK inhibitor -1%.
`Cc1nnsc1S(=O)c1ccc(F)cc1` (stereo not given) gave HCMV antiviral -69*, LmPK inh -8% and TbPYK inhibitor -6%.
`COc1cc(C(=O)Nc2cccc3cccnc23)cc(OC)c1OC` gave HCMV antiviral -12, LmPK inh 2%, Vaccinia Venus -11% and TbPYK inhibitor 2%.
For CCOCCCNC(=O)c1ccc2c(c1)ncn2-c1ccc(CC)cc1 the results were HCMV antiviral -64*, LmPK inh 1% and TbPYK inhibitor -7%.
Screening CCCCCC(=O)Nc1cccc(C2=NOC3(C2)C[C@@H](C(N)=O)N(C(=O)Cc2ccc([N+](=O)[O-])cc2)C3)c1 (stereo not given in full) returned VACV mCherry inh inactive, HCMV antiviral 28, LmPK inh 6%, Vaccinia Venus -11% and TbPYK inhibitor -1%.
Screening Cc1ccc(N(C)S(=O)(=O)c2cccc(C(=O)N(C)Cc3cnn(-c4ccccc4)c3)c2)cc1 returned VACV mCherry inh inconclusive, HCMV antiviral -67*, Vaccinia Venus -26% and TbPYK inhibitor -2%.
`Cc1cc(C)c2nc(NC(=O)c3ccc([N+](=O)[O-])o3)sc2c1` gave VACV mCherry inh 10µM*, HCMV antiviral inconclusive, LmPK inh 11%, Vaccinia Venus inconclusive and TbPYK inhibitor -3%.
Screening CCC1CSC(Nc2ccc(C(=O)/C=C/c3ccc(Br)cc3)cc2)=N1 (stereo not given) returned VACV mCherry inh -18%, HCMV antiviral -36, LmPK inh 1%, Vaccinia Venus -24% and TbPYK inhibitor -7%.
Screening Cc1snc(S(=O)(=O)Cc2c(Cl)cccc2Cl)c1C#N returned HCMV antiviral -31, LmPK inh -5% and TbPYK inhibitor -9%.
For O=C1NC(=S)NC(=O)C1=Cc1cccn1-c1ccc(O)cc1 the results were HCMV antiviral -99*, LmPK inh 16% and TbPYK inhibitor inconclusive.
For CSc1nccc(Oc2cccc(C#N)c2)n1 the results were VACV mCherry inh inactive, HCMV antiviral -61*, LmPK inh -2%, Vaccinia Venus -9% and TbPYK inhibitor 1%.
Screening Cc1nc2c(-c3ccccc3)c(C)nn2c(C)c1CCC(=O)NCc1ccccc1 returned VACV mCherry inh 0%, HCMV antiviral 5, Vaccinia Venus 1% and TbPYK inhibitor -5%.
For COCCNC(=O)c1ccc2c(c1)CCN2S(C)(=O)=O the results were VACV mCherry inh inactive, HCMV antiviral -62*, LmPK inh -1%, Vaccinia Venus -8% and TbPYK inhibitor 2%.
Screening Cc1ccc(S(=O)(=O)C2(C(=O)Nc3nccs3)CC2)cc1 returned VACV mCherry inh -21%, HCMV antiviral -79*, LmPK inh -3%, Vaccinia Venus -16% and TbPYK inhibitor 1%.
`CCOc1cccc(-c2cc(C(=O)Nc3ccon3)c3ccccc3n2)c1` gave VACV mCherry inh -14%, HCMV antiviral -22, LmPK inh 1%, Vaccinia Venus -9% and TbPYK inhibitor -5%.
c1coc(CNC2C3CC4CC(C3)CC2C4)c1 (stereo not given) was read as VACV mCherry inh -16%, HCMV antiviral -12, LmPK inh 2%, Vaccinia Venus -6% and TbPYK inhibitor 0%.
Screening Cc1ccnc(NC(c2cccnc2)c2ccc3cccnc3c2O)c1 (stereo not given) returned VACV mCherry inh inconclusive, HCMV antiviral -25, LmPK inh 3%, Vaccinia Venus inconclusive and TbPYK inhibitor 125%.
